Screening results as filed in PubChem BioAssay.
Rows were chosen to be rich in hits. Some 1.5% of all compounds tested hit in one or more screens of this group.
MRP-1 activ = activates MRP-1; H69AR cells + doxorubicin, viability rescue, CellTiter-Glo; viability increase, % at 10 µM; actives 0.61% (n = 140,000); AID 799;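 active = viability gain under doxorubicin at or above a set limit, the compound median plus 3 SD, cut at about 4.7% in these data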;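 also: MRP-1 overexpressing cells given doxorubicin 25 µM after compound pretreatment; 18-22 h compound pretreatment then 72 h with doxorubicin before readout; 0% = doxorubicin-only wells and 100% = vehicle-treated cells without doxorubicin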
Mac1 fbg inh = blocks human CD11b/CD18 adhesion to fibrinogen | inhibition, % at 10 µM | P05107+P11215 | K562 CD11b/CD18 adhesion to fibrinogen, ATPlite luminescence; Mn2+ added to activate the integrin | actives 0.54% (n = 93,000);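 active = primary inhibition of 50% or more at 10 µM, then 40% or more on retest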
Target sequence (P05107 whole entry, looked up, other chains not shown): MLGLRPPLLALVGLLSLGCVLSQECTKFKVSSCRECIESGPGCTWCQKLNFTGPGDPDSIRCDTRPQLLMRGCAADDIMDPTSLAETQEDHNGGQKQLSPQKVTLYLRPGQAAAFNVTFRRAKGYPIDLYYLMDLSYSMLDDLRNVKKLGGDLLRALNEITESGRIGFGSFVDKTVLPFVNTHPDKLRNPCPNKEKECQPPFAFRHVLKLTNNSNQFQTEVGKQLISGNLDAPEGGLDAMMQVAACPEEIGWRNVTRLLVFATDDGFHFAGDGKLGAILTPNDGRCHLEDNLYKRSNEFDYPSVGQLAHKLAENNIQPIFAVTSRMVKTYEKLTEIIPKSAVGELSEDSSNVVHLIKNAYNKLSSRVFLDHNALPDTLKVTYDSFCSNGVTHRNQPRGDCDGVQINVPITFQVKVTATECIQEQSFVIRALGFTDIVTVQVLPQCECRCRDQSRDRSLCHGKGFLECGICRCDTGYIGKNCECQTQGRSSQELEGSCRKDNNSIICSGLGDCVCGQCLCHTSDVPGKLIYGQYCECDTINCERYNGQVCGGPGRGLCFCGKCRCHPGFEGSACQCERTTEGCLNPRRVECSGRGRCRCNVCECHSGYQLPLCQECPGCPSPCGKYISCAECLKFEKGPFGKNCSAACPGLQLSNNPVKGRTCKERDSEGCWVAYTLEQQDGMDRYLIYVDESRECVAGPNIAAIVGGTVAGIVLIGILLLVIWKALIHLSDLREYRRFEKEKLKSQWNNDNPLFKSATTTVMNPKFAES
MRP reversal = compounds reversing MRP-mediated drug resistance; differential viability (reversal), % at 10 µM; actives 0.04% (n = 85,000); AID 602; H69AR cells + 2 uM doxorubicin, CellTiter-Glo, 72 h;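 active = viability drop by adding the cancer drug above about 55%, with treated viability meeting a 40% cutoff, limit read from the data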;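 also: viability without doxorubicin minus viability with 2 µM doxorubicin for each compound; larger differential means the compound sensitizes cells more to doxorubicin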
Phagocyt inh = blocks phagocytosis by macrophages; AID 1029; J774A.1 macrophage IgG-bead phagocytosis, imaging; inhibition, % at 5 µM; actives 0.07% (n = 110,000);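 active = inhibition above the mean of the plate negative controls plus 5 SD, cut at about 13% in these data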;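 also: phagocytic index as fraction of beads internalized from green versus red external bead signal; plate controls were DMSO negative control for no effect and cytochalasin-D positive control for full effect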
Mac1 fbg enh = CD11b/CD18-fibrinogen binding enhancement; actives 0.07% (n = 93,000); AID 1499; K562 CD11b/CD18 adhesion to fibrinogen, ATPlite luminescence; activation, % at 10 µM; P05107+P11215;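 active = 10 µM primary screen giving 50% or more activity, confirmed by 40% or more on retest at that dose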
FAK blocker = FAK (human) kinase inhibition. AID 727. actives 0.84% (n = 97,000). inhibition, %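 (tested at 7 µM)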. biochemical FAK kinase activity assay. Q05397; in the data active = inhibition above about 19%;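 also: 0% = DMSO and 100% = reference compound high control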
Active calls of the source: *; · = no result given; [ ] = remark or other dose.

SMILES	MRP-1 activ	Mac1 fbg inh	MRP reversal	Phagocyt inh	Mac1 fbg enh	FAK blocker
O=C(Nc1ccc(O)cc1)C1CCCO1 (centres undefined)	28*	-25	7	0	-7	1
Cc1ccc(-c2nc3ccccn3c2Nc2ccccc2)o1	-1	·	·	-8	·	·
Cn1cccc1C(=S)N=P(C1CCCCC1)(N1CCOCC1)N1CCOCC1	-3	-2	3	0	-6	3
Cc1nc2c(cnn2-c2ccccc2Cl)c(=O)n1-c1ccc(N2CCC(C)CC2)cc1	-2	-6	1	0	-3	2
COc1ccc(Nc2nc(NCc3ccco3)nc(N/N=C/c3ccc(O)cc3)n2)cc1	0	·	·	-9	·	·
Cc1cccc(C)c1N=Cc1c(O)n(-c2nccs2)c(=O)c2ccccc12	6.2*	7	·	-11	5	·
CC(=O)c1sc(NC(=O)C2(F)C(F)(F)C(F)(F)C(F)(F)C(F)(F)C2(F)F)nc1C	-3	102*	-10	-1	-10	·
O=C(N1CCN(c2ccccc2)CC1)C1(c2cccs2)CCOCC1	-2	3	·	-3	-2	·
CC(=O)/C(=C/c1ccc(N(C)C)cc1)C(=O)c1ccccc1	-2	·	·	26*[artifact]	·	·
N#CC1=C(N)SC(N)=C(C#N)C1CCC1CCCCC1	0	101*	-1	-1	-10	0
Cn1c(Cl)c(/C=N/OC(=O)c2cccc(Cl)c2)c2ccccc21	-3	-11	·	0	-4	-4
Cc1ccccc1C(=O)/C=C1\NC(=O)CS1	0	-4	5	-1	2	1
CN1CCN(S(=O)(=O)c2ccc(NC(=O)Cc3cccs3)cc2)CC1	-2	-5	9	-4	3	0
COCc1cc(C)nc(N2CCN(Cc3ccccc3)CC2)c1C#N	-2	52*	8	2	3	-1
O=C(N/N=C/c1c(O)ccc2ccccc12)c1[nH]ncc1Br	0	·	·	·	·	·
c1ccc2c(c1)Nc1nccnc1S2	5.1*	·	·	0	·	·
CCOC(=O)C1CCCCN1Cc1ccccc1C(F)(F)F (centres undefined)	0	5	-26	1	-1	·
CC1(c2ccc3noc(-c4ccc(F)cc4)c3c2)OCCO1	-2	-46	-6	1	-6	1
Cc1cc(C)n(CCc2nc(-c3ccc(-c4ccccc4)cc3)cs2)n1	7.3*	·	·	-1	·	·
COC(=O)C1=C(NC(=O)c2ccc(C)c(C)c2)CCS1	-1	5	·	·	-1	-4
O=C(O)c1ccc(-n2nnnc2SCc2ccccc2)cc1	-4	5	83*	1	2	-2
Cc1cccc(C)c1NC(=S)NNc1ncc(C(F)(F)F)cc1Cl	-2	3	·	0	-2	-1
O=C(C1CCCO1)N1CCN(C(=S)Nc2ccccc2Cl)CC1 (centres undefined)	-2	·	·	·	·	·
O=C(Nc1nc(-c2cccc(Br)c2)cs1)Oc1ccccc1	0	20	·	2	8	-11
O=S(=O)(Nc1ncnc2sc3c(c12)CCC3)c1ccc(Cl)s1	-2	87*	-8	2	-10	1
SMILES	MRP-1 activ	Mac1 fbg inh	MRP reversal	Phagocyt inh	Mac1 fbg enh	FAK blocker
O=S(=O)(N/N=C/c1cn(Cc2ccccc2)c2ccccc12)c1ccccc1	-5	23	-5	0	0	-2
COc1cc(C2Nc3cccc4cccc(c34)N2)ccc1OC(C)=O	-1	0	·	-1	58	1
CCCCCCC(=O)Nc1ccc(C(=O)N/N=C/c2cccnc2)cc1	9.9*	·	·	·	·	2
O=C(O)C(NC(=O)c1ccccc1)=C(Cl)Cl	·	·	·	·	·	2
CCOCCCn1c(SCC(=O)NCc2ccco2)nc2c(sc3ccccc32)c1=O	-5	56*	-1	2	0	1
Cc1cc(C(=O)OCC(=O)N2CCN(c3ccccc3)CC2)c2ccccc2n1	0	2	11	0	-1	2
N#CC1=C(N)SC(N)=C(C#N)C1c1cccc(O)c1	5.1*	·	-14	·	·	4
O=C(COC(=O)c1oc2ccccc2c1COc1ccccc1)NCCN1C(=O)CSC1=O	1	0	·	-3	4	·
